Compound activity: PubChem, National Center for Advancing Translational Sciences (NCATS)
This is a sample that favours compounds with a hit; in the whole collection about 0.91% have one here.
APEX1 inh: inhibitors of human APE1 endonuclease | P27695 | Potency, µM (titrated, usually from 65.8 µM), for inactives: top-dose activity change, negative = inhibition, actives largely listed as inhibitors | 350,000 tested, 0.35% active | recombinant APE1, TAMRA/BHQ-2 abasic DNA cleavage fluorescence;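 further: plate controls were vehicle for no effect and reference inhibitor for full effect; nearly all actives have a fitted effect of over 55% in size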
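Enzyme (0.75 nM final) and test compound are incubated 15 min at room temperature before adding 50 nM quenched THF abasic-site duplex. Cleavage dequenches TAMRA, followed at 525/598 nm over three reads one minute apart.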
WRN helicase inh: WRN helicase (human) inhibition; Q14191; WRN helicase unwinding, fluorescent forked duplex, kinetic; Potency, µM (series often up to 114 µM), without a hit: at the top dose activity change, negative = inhibition, hits mostly inhibitors; 360,000 tested, 0.46% active; AID 651768; further: nearly all actives have a fitted effect of over 55% in size
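Kinetic red-fluorescence monitoring (525/598 nm) tracks WRN helicase activity after 100 nM fluorophore-quencher forked duplex and 2 mM ATP are added to 20 nM enzyme pretreated 15 min at room temperature with compound.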
TRb SRC2 PPI: TRbeta-SRC2 interaction inhibition. P10828. 280,000 tested, 0.065% active. TRbeta-SRC2 peptide binding, fluorescence polarization; receptor liganded with 1 µM T3. Potency, µM (highest dose often 106 µM), inactives show at the highest dose activity change, negative = inhibition, usual class: inhibitors;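 further: plate controls were bound peptide for no effect and peptide without receptor for full effect; nearly all actives have a fitted effect of over 50% in size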
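Compounds were added to 0.6 uM TRb ligand-binding domain and 20 nM Texas Red-labeled SRC2 peptide in Tris buffer containing 1 uM T3, incubated 5 hr at ambient temperature, then read by fluorescence polarization.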
TexasRed fluor: counter-screen for TRb-SRC2 inhibitors: fluorescence interference | TRb/SRC2 Texas Red total fluorescence interference | 280,000 tested, 0.29% active | Potency, µM (top dose mostly 106 µM), without a hit: top-dose fluorescence change, negative = quenching; active means well fitted curve in either direction with a large enough effect; inconclusive means small, poorly fitted or top-dose-only effect
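Human TRβ ligand-binding domain (0.6 uM) and Texas Red SRC2 peptide (20 nM) in Tris buffer with 1 uM T3 and 5% DMSO were incubated with pinned compound for 5 hr at ambient temperature. Total fluorescence was computed as S + 2P (555/632 nm).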
RECQ1 inh-1: inhibitors of human RECQ1 DNA helicase. 240,000 tested, 0.54% active. Potency, µM (titrated, usually from 57.3 µM), inactives show top-dose activity, negative = inhibition, usual class: inhibitors. RECQ1 DNA unwinding, red fluorescence kinetic read. P46063;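 further: plate controls were vehicle for no effect and no enzyme for full effect; nearly all actives have a fitted effect of over 30% in size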
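RECQ1T1 50 nM; forked duplex (20 bp + 30-nt ss tails) 200 nM, ATP 2 mM final; pH 8.0, 2 mM MgCl2, 2.5 ug/ml poly(dI-dC); 15 min compound preincubation; discontinuous kinetic read over 2 h at RT.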
BLM inh: Bloom syndrome helicase (human) inhibition | P54132 | recombinant BLM DNA unwinding, fluorescence dequenching | Potency, µM (top dose mostly 56.1 µM), for the others: at the highest dose activity change, negative = inhibition, most hits filed as inhibitors | 350,000 tested, 0.2% active;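 further: plate controls were vehicle for no effect and no enzyme for full effect; nearly all actives have a fitted effect of over 35% in size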
RECQ1 inh conf: confirmation of human RECQ1 helicase inhibitors | shares compounds with RECQ1 inh-1 | RECQ1 helicase DNA unwinding, fluorescence | Potency, µM (series often up to 229 µM), without a hit: at the top dose activity change, negative = inhibition, usual class: inhibitors | 610 tested, 28% active | AID 2708; further: nearly all actives have a fitted effect of over 45% in size
ADP FP counter: ADP displacement flagged in RECQ1 inhibitor counter-screen; Potency, µM (titrated, usually from 228 µM), without a hit: at the highest dose activity change, negative = inhibition, usual class: inhibitors; shares compounds with RECQ1 inh-1; 530 tested, 27% active; ADP fluorescence polarization displacement counterscreen; further: nearly all actives have a fitted effect of over 45% in size
RECQ1 inh-2: RECQ1 helicase inhibition confirmed, round 2; shares compounds with RECQ1 inh-1; recombinant RECQ1 DNA unwinding, red fluorescence; Potency, µM (top dose mostly 119 µM), inactives show top-dose activity, negative = inhibition, hits mostly inhibitors; 1,100 tested, 15% active; AID 504841; further: nearly all actives have a fitted effect of over 50% in size
Starred values were filed as active, the others as inactive; i = inactive; u = inconclusive; x = no result given; ! = a repeat was not active; [ ] = another dose, or the depositor's remark. Unless noted, the call rests on the fitted dose curve; in most records, active means well fitted curve in the direction sought with a large enough effect; inconclusive means small, poorly fitted or top-dose-only effect, or another doubt; inactive means no such curve, though single readings can be large; an effect the other way counts as inactive or inconclusive. Unless noted, on the % scale 0 is the no-effect control and ±100 the full control effect; potency means the concentration at half of the fitted maximal effect.

SMILES	APEX1 inh	WRN helicase inh	TRb SRC2 PPI	TexasRed fluor	RECQ1 inh-1	BLM inh	RECQ1 inh-2	others
COc1ccc(CCNC(=O)CSc2ccc(-c3ccco3)nn2)cc1	u	-16%	0%	-2%	35µM*	-18%	u
N#CCC(=O)N1CCN(Cc2ccc3c(c2)OCO3)CC1	x	-3%	x	x	x	x	x
O=[N+]([O-])c1ccc(Sc2cccc[n+]2[O-])c2nonc12	u	16µM*	-16%	-27%	u	u	25µM*
C[C@](N)(Cc1ccc(O)c(O)c1)C(=O)O	1.6µM*!	x	-4%	0%	2.2µM*!	18µM*!	x	RECQ1 inh conf=1.4µM*!;ADP FP counter=13µM*
Nc1ccc2c(c1)C(=O)c1ccccc1-2	x	-9%	x	x	x	x	x
CCCC1=NN2C(=N)/C(=C\c3ccc(SCc4ccco4)o3)C(=O)N=C2S1	4µM*	40µM*	u	50µM*[fluorescent]	10µM*	u	35µM*
COc1cccc(C(=O)N(Cc2cc3cc(C)ccc3[nH]c2=O)C(C)C)c1	0%	0%	9%	2%	u	2%	-10%
COc1ccc(-n2c(=O)c(-c3cccc(Cl)c3)nc3cncnc32)cc1	16%	x	x	x	u	2%	-3%
Cc1cccc(C)c1NC(=O)C1C(c2ccc3c(c2)OCO3)=Nc2ccccc2N1C(=O)c1cccc2ccccc12 (stereo unspecified)	x	-3%	x	x	x	x	x
CC(C)CCn1c(SCC(=O)NC2CCS(=O)(=O)C2)nc2cc(Cl)ccc2c1=O (stereo unspecified)	10%	-3%	x	x	x	x	x
COCCCn1c(=O)/c(=C\c2ccccc2OC(C)C)s/c1=C(/C#N)C(=O)Nc1ccc(C(=O)O)cc1	-2%	u	4%	-4%	u	-8%	u
Cc1ccc(NC(=O)c2cccc(S(=O)(=O)N(C)C3CCCCC3)c2)nc1	19%	-9%	x	x	x	x	x
Cc1ccc(C2=NC(C)(C)NC2=O)cc1	2%	-1%	-6%	0%	i	-2%	x
O=C(NC1CCC(O)CC1)c1cc(-c2ccco2)nc2ccccc12 (stereo unspecified)	u	u	8%	-4%	22µM*	-25%	u
Cc1cc(C)cc(N2C(=O)CN(Cc3sccc3C)C2=S)c1	-28%	-21%	1%	1%	-13%	-10%	x
CCN(CC)S(=O)(=O)c1ccc(N2CCOCC2)c(NC(=O)c2cccc3ccccc23)c1	-6%	-9%	1%	-1%	-10%	-6%	x
CC1(C)CC2CC(C)(CN2S(=O)(=O)c2ccc(C(=O)Nc3cccc(S(=O)(=O)N4CCOCC4)c3)cc2)C1 (stereo unspecified)	-1%	-6%	3%	-3%	-2%	-8%	x	RECQ1 inh conf=-12%;ADP FP counter=1%
CS(=O)(=O)N1CCc2cc(S(=O)(=O)NCCNS(=O)(=O)c3ccc4c(c3)CCN4S(C)(=O)=O)ccc21	12%	2%	-1%	-1%	i	-2%	x
O=C(O)CCC(=O)N1CCc2cc(S(=O)(=O)NC3CCCc4ccccc43)ccc21 (stereo unspecified)	-1%	-5%	-1%	-1%	-13%	4%	x	RECQ1 inh conf=6%;ADP FP counter=-1%
CC(=O)Nc1ccc2c(O)cc(S(=O)(=O)O)cc2c1	x	-34%	x	x	x	x	x
O=C(Nc1ccccc1C(=O)O)c1cccc(NC(=O)c2ccccc2Br)c1	25%	-24%	x	x	x	1%	x
CCc1nc(SCC(=O)O)c(C#N)cc1C	18%	-7%	-18%	3%	i	-3%	x
COCCCn1c(=O)/c(=C\c2ccccc2OC(F)F)s/c1=C(/C#N)C(=O)NC(C)C	1%	-18%	1%	6%	u	-7%	-13%
Cc1ccc(NC(=S)NC(=O)c2sc3ccccc3c2Cl)c(C(=O)O)c1	-3%	x	-2%	0%	7%	-14%	x	RECQ1 inh conf=89µM*;ADP FP counter=u
C#CCOc1ccc(C(=O)N(C)c2ccccc2I)cc1	-1%	x	-11%	0%	i	-5%	x
SMILES	APEX1 inh	WRN helicase inh	TRb SRC2 PPI	TexasRed fluor	RECQ1 inh-1	BLM inh	RECQ1 inh-2	others
Cc1ccc(OCC(O)Cn2c3ccccc3c3ccccc32)cc1 (stereo unspecified)	-4%	-12%	4%	3%	u	-10%	-48%
COc1ccc(Cn2cccc(NC(=O)Nc3cccc(OC)c3)c2=O)cc1	-1%	-6%	3%	-3%	u	-11%	-17%
C=CC[C@@H]1C=C[C@H](O/N=C(\C)CCN2CCc3nc(-c4ccccc4)c(-c4ccccc4)cc3C2)[C@H](CO)O1	-4%[12.4 µM]	x	-1%[11.2 µM]	0%[11.2 µM]	-2%[11.5 µM]	-2%[12.4 µM]	x
COc1ccccc1C1CC(=O)Oc2cc3c(cc21)OCO3 (stereo unspecified)	32µM*	x	-3%	-5%	35µM*	-30%[75.6 µM]	28µM*
Cc1noc(C)c1S(=O)(=O)N(C)C[C@H]1OCc2cn(nn2)CCCC(=O)N([C@H](C)CO)C[C@@H]1C	x	4%	x	x	x	x	x
O=C(c1cnccn1)N1CCC2(CC1)CCN(c1ccccc1)CC2	-4%	x	x	x	-6%	0%	x
O=c1oc2cc(OCc3ccc([N+](=O)[O-])cc3)ccc2c2c1CCCC2	11%	-4%	-2%	3%	-3%	2%	x
CC(=O)c1cc2c(cc1N(C(=O)Cn1nnc3ccccc31)C(C(=O)NCCC(C)C)c1cccnc1)OCO2 (stereo unspecified)	-5%	6%	-1%	-5%	0%	-2%	x	RECQ1 inh conf=-3%;ADP FP counter=5%
Cc1ccc(C=C2C(=O)c3ccccc3C2=O)s1	-11%	u	u	45µM*[fluorescent]	14µM*	1%	x	RECQ1 inh conf=u;ADP FP counter=55%[91.9 µM]
CC1(C)CCC2=C(O1)c1ccccc1C(=O)C2=O	-7%	x	u	-7%	18µM*!	x	x	RECQ1 inh conf=u;ADP FP counter=53%
O=C(CCCn1c(SCC(=O)c2ccc(O)c(O)c2)nc2ccccc2c1=O)NCC1CCCO1 (stereo unspecified)	28µM*	22µM*	5%	-3%	14µM*	-15%	11µM*	RECQ1 inh conf=71µM*;ADP FP counter=-1%[91.9 µM]
COc1ccc(NC(=O)COC(=O)c2ccc(C)c(S(=O)(=O)N3CCCCC3)c2)cc1	-41%	-13%	x	x	x	x	x
